These results are taken from PubChem BioAssay (NCATS).

Values joined by “and” are separate entries in the source; they are usually repeats but may differ in a detail not shown here. Equal values may be shown once. Records with an inconclusive call do not appear. Values without a mark were called inactive. Active and inactive are the calls of the source. Calls follow the shape of the dose curve; as a rule, active = well fitted inhibition curve with a large enough effect; inconclusive = small, poorly fitted or top-dose-only effect; inactive = no such curve, though single readings can be large or run the other way.
% is scaled to controls: 0 for no effect and ±100 for the full control effect; potency is read from the fitted curve at half-maximal effect.

A short description of the assay: Primary qHTS for inhibitors of nuclear receptor binding SET domain protein 2 (NSD2) in an RCH-ACV wild type WT cells (2C) (AID 1645877). Also: nearly all actives have a fitted effect of over 70% in size. The settings on record: RCH-ACV (leukaemia line) NSD2 WT (2C) viability, CellTiter-Glo, 72 h; series mostly up to 44.9 µM; activity change, negative = cell killing: at the top concentration. In general terms: Quantitative high-throughput screening tests each substance at several concentrations.
Consider `O=C(NCC1CCN(Cc2cccc(Cl)c2)CC1)[C@@H]1CCCN(c2ncnc3c2nc2n3CCCC2)C1`, for which the “activity change, negative = cell killing” value was -16.7%.
As for `CCn1c2ccccc2c2cc(Nc3ccnc(NCCCN4CCOCC4)n3)ccc21`, the Potency was 8.17 µM (active).
The same measure, in the same setting: the figure for `NC(=O)c1cnc(N[C@@H]2CCCC[C@H]2N)nc1Nc1cccc(-n2nccn2)c1` is 0.459 µM (active).
On the same count and under the same terms, the figure for `N#Cc1ccc(O[C@@H]2c3ccccc3C[C@H]2N2CCC[C@@H](N)C2)c(Cl)c1` is 18.3 µM (active).
For `N[C@@H]1c2cccnc2[C@H](OC(=O)N2CCC(n3c(=O)[nH]c4ncccc43)CC2)CC[C@H]1c1cccc(F)c1F`, the “activity change, negative = cell killing” value was -19.4%.
Turning to `C[C@H](CN(C)C)Oc1nc(Nc2cc3cccc(Cl)c3cn2)cnc1C#N`, the Potency was 409 nM (active) and 934 nM (active).
For `CCN1CCN(Cc2ccc(NC(=O)c3ccc(C)c(Oc4ccnc5[nH]ccc45)c3)cc2C(F)(F)F)CC1`, the Potency is 0.713 µM (active).
The same measure, in the same setting: the figure for `CC(C)NCCCn1c(Sc2cc3c(cc2I)OCO3)nc2c(N)ncnc21` is 0.325 µM (active); for `CC(=O)Nc1nc(C)c(-c2nc(N3CCCC(O)C3)no2)s1` (stereo unspecified) it is 1.15 µM (active).
Turning to `C#Cc1cccc(Nc2nc3cc(C(=O)O)ccc3c3cncnc23)c1`, the Potency was 2.58 µM (active).
Turning to `Cc1[nH]c2ccccc2c1CCNC(=O)c1cccs1`, the “activity change, negative = cell killing” value is -7.77%.
In the case of `CN1CCN(C2=Nc3ccccc3Nc3ccc(OS(=O)(=O)C(F)(F)F)cc32)CC1`, the Potency is 16.3 µM (active).
As to `CC(C)Oc1ccc(-c2cnc3c(-c4ccnc5ccccc45)cnn3c2)cc1`, the outcome was inactive.
For the compound `CC(C)C[C@@H](C(=O)N[C@@H](Cc1ccc(OCc2ccccc2)cc1)C(=O)NC(C)(C)C)N(C)Cc1ccc(C(C)(C)C)cc1`, the “activity change, negative = cell killing” value was -35.8%.
Take `CN(C)C(=O)COC(=O)c1cc(-c2ccc(C3CCNCC3)cc2)c2ccc(-c3ccc(C(F)(F)F)cc3)cc2c1`: the Potency is 4.59 µM (active).
Turning to `O=C(Nc1ccccc1Cl)c1cnc2ccc(C3CCNCC3)cn12`, the Potency was 2.3 µM (active).
In the case of `CN(C)CCn1cc(-c2ccc(F)cc2)c(-n2cccc2)n1`, the “activity change, negative = cell killing” value is -14.3%.
For the compound `O=c1ccc2ccc(OCCCCN3CCN(c4cccc5sccc45)CC3)cc2[nH]1`, the Potency was 16.3 µM (active).
For `Cc1nc(NC(=O)N2CCC[C@H]2C(N)=O)sc1-c1ccnc(C(C)(C)C(F)(F)F)c1`, the Potency is 1.63 µM (active) and 2.95 µM (active).
On the same count and under the same terms, the figure for `c1ccc(-c2ccc(CNc3nc(-c4ccccn4)nnc3-c3ccccc3)cc2)cc1` is 2.95 µM (active); for `COc1nc2ccc(Br)cc2cc1[C@@H](c1ccccc1)[C@@](O)(CCN(C)C)c1cccc2ccccc12` it is 14.5 µM (active); for `CC[N+]1(C/C2=C/CCCCCC2)CCC(NC(=O)C2c3cc(Cl)ccc3Oc3ccc(Cl)cc32)CC1` (stereo unspecified) it is 18.3 µM (active).
For the compound `Cc1c(C2=CCN(C(=O)N(C)C(C)C)CC2)nnn1-c1cccnc1F`, the “activity change, negative = cell killing” value was -18%.
The same measure, in the same setting: the figure for `Cc1nc2c(C(F)(F)F)cccc2nc1-c1ccc(-c2cccc(S(C)(=O)=O)c2)cc1` is -30.8%.
Still for that read-out and setting: the figure for `CC(=O)NC[C@H]1CN(c2ccc(N3CCSCC3)c(F)c2)C(=O)O1` is -13.4%; for `CC#CCn1c(N2CCCC(N)C2)nc2c1c(=O)n(Cc1nc(C)c3ccccc3n1)c(=O)n2C` (stereo unspecified) it is -17.2%.
On to `Cc1nc(-c2cn3c(n2)-c2ccc(-c4cnn(C(C)(C)C(N)=O)c4)cc2OCC3)n(C(C)C)n1`, for which the Potency is 5.8 nM (active) and 33.2 nM (active).
For `O=c1cc(OCc2ccc(F)cc2)ccn1-c1ccc(OCCN2CCCC2)cc1`, the Potency was 8.17 µM (active).
For `CC(NC(=O)Cc1cc(F)cc(F)c1)C(=O)NC1C(=O)N(C)c2ccccc2-c2ccccc21` (stereo unspecified), the Potency is 3.25 µM (active).
As to `Cn1cc(-c2cnn3c(N)c(Br)c([C@@H]4CCCNC4)nc23)cn1`, the Potency is 1.15 µM (active) and 4.17 µM (active).
Take `COc1ccnc(CS(=O)c2nc3cc(OC(F)F)ccc3[nH]2)c1OC` (stereo unspecified): the “activity change, negative = cell killing” value is -27.4%.
